Measurements from the supplement of paper PMC12632987.

T1: USP38, Q8NB14
T1 chain: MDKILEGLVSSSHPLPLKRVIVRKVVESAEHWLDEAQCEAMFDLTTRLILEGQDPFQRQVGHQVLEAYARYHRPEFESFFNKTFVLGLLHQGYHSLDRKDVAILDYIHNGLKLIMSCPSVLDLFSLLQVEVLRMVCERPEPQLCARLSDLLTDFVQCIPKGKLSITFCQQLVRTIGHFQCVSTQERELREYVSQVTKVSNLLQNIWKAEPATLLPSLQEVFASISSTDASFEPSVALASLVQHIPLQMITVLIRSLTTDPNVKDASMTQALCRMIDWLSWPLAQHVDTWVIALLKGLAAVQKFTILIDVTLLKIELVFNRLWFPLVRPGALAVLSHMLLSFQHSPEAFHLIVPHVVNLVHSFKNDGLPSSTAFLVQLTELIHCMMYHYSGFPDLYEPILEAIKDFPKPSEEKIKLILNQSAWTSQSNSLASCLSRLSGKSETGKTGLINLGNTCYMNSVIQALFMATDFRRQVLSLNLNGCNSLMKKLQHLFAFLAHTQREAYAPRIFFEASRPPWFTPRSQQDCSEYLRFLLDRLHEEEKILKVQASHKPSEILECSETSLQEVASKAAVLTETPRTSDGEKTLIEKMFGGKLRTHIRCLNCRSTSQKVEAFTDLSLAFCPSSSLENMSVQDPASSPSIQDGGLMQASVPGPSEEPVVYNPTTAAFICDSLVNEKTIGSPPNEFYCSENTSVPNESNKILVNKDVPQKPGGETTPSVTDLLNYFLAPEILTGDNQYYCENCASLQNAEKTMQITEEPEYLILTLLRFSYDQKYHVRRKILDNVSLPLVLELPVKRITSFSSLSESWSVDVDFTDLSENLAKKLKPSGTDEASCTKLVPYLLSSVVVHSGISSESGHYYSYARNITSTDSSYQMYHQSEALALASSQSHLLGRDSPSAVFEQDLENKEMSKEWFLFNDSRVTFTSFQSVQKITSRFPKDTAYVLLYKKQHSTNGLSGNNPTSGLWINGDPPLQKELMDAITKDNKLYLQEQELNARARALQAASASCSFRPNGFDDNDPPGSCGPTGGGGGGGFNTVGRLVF

B1: usp_38_diff_out_18_28_415 (protein)
chain: MLEENRKKIEEAKKEADELIDKANKVATEGFLKYSEDPSNEELLKAVNELLDYVGKAAAAVVEMRENINDPEAVEEQLKKFKEAKEKAEKAIEEVKKLIA
B2: usp_38_diff_out_18_28_413 (protein)
chain: MREENRKRIEEMEKKADELIDEANEVATEGYLKYADDPSNEELLKAIRELMDAVGEAAAAVREARENIDDPEKVEEEEKRFEEAYEKAKKKIKEVKELIK
B3: usp_38_diff_out_18_28_404 (protein)
chain: MMEEIQKKIEEAEKEADKLIDEYTKAATEAFLKYAEDPSATELVEAVNKAADALGEAAKAVNEMRRHKDDPEKVEKELKKFEEAKKKAEEALKEIKKLIA
B4: usp_38_diff_out_18_28_411 (protein)
chain: KKEEIQEKIKKAEEKLDKLIDKYVEISTKAFLKYHENPESKELLEAVDKLADELGKAAQHVNLMRENKDDEEKVEKELKEFEEHSKKAEELLKKVEELIK
B5: usp_38_diff_out_18_28_429 (protein)
chain: SMEEIKKKIEEAEKEADALIDEANEVATQGFLAYHENPEKTELLEAVNELWDALGKAAQAVNDMRENKNNPEKVEKELKKFKEAAKAAKEKIAKIKELIA
B6: usp_38_diff_out_18_28_421 (protein)
chain: MREERRKRIEELEKEADELIDEYEKLAREAFLYYHENPEAEEVLEAARRLGDAVGKAAAAVNEMKENIDDEEKFEEYEEEFKRYKAEAKEYAEELKKLLA
B7: usp_38_diff_out_18_28_422 (protein)
chain: SLAERRALIEELKKEADELIDEYTELATEAFLAYHENPDAEELLAAADALSDAVGAAAAAVREMREHLEDEAKVEAYTKEFKAQKKEAKEKAKELKKLLA
B8: usp_38_diff_out_18_28_401 (protein)
chain: MEEEIEKKIKEAKEKTDEMIDEYVELGEQAFLKYHEDPSSEHLLELLNEAADALGKAAKAVNLMRENKDDPEKVEKELEKFKKYSEKAEKLFEEIKKELE
B9: usp_38_diff_out_18_28_424 (protein)
chain: MAAEIQARIDAAKARADALIDEVEKVSTEAFLKYSEDPSMEELLEADRKLWDAAGTAAAAVRAMREHRDDPAAVDAELAVFEKAAAEAEKLIKEIKELIK
B10: usp_38_diff_out_18_28_427 (protein)
chain: ALAANQATIEKARAEADKLIDESNKILTEAYLAYHEDPSSKELLEAAKKLSDALGKAAQAVNDMRAHRHDAAAVAKHAKEFEKAAKEAKKAIEEIKKLLK
B11: usp_38_diff_out_18_28_400 (protein)
chain: MQEEIQKIIEENEKKTNELIDKYTELGEKAFLAYHEDPSNEELLEKLDELADALGKAAKKVNEMRENKNDPEKVKEYSKEFEEYYKKAEALMKEIEKLLA
B12: usp_38_diff_out_18_28_430 (protein)
chain: AEEEIKAKIEAAEKEMDKLIDEYVKVAEEAFLKLDESDKGEELEEAINKMADALGKAAAAVNEMRRNRDDPAAVEAELEKFKKAKKEAEEYIKKIKELLK
B13: usp_38_diff_out_18_28_397 (protein)
chain: EEERREELERRLEELERELDALIREATEAATAALEAHPDSAEVWALVDALFDALGAAAAHLRRARELLREGGPLEEVERELEKAEAHLAEARALLAELKA
B14: usp_38_diff_out_18_28_416 (protein)
chain: MMKEIEEKIEKLEKEADELIDKATEAMTKGFLKINEDPNSEELIEAINKLSDAVGKAAHAVNLARRNKNNPEAVEKYEKEFEKAKKEAEKELKKLEELIK
B15: usp_38_diff_out_18_28_417 (protein)
chain: MLEERRERLKEMEKEADELIDKYNEAATKGFLYYHEHPEAEEVLEAVDKLSDAVGAAAAAVNEMRENIEDEEAFKKEEEKFKEYKKEAEKYLEELEKLIA
B16: usp_38_diff_out_18_28_403 (protein)
chain: MQEEVEKKIKEAEKKTDELIDKYTEAATAGFLKYAEDPSATELVEAVRAAADALGAAAQAVNEMKRNKDDPEKVEELLKKFEEAYKKAEEALKEIERLIA
B17: usp_38_diff_out_18_28_409 (protein)
chain: AKEEIEKKIEEAEKELDELIDEYVKISTEAFLKYHEDPSSKELLEAVNELADELGKAAQAVNEMRKNRDDKEAVEKQLKVFEEHKKKAEELLKKIKELIK
B18: usp_38_diff_out_18_28_426 (protein)
chain: MLEENKKKIEKAKEEADKLIDEANKVATEGFLKYSENPENEELLKKINELWDAVGKAAQAVNDMRENIEDEEAVEKNLKKFEEAKKEAEKLIEELKKLIE
B19: usp_38_diff_out_18_28_428 (protein)
chain: SQEEIQKLIEENRKKTDELIDEANKVATEAYLAYHDNPEATELLEAVDKLWDALGKAAQAVNEMRENRDDPEKVKKEAAKFEEAAKKAEEYIKKIKELIA
B20: usp_38_diff_out_18_28_399 (protein)
chain: EEEERRRLEEELRRLEEELDELIDEAVEAATKALTAHPGDEAVEALVRELFDHLGAAAAALREARELLRAGGDPEEVRRLLEEAREHLEKAREALKELKA
B21: usp_38_diff_out_18_28_406 (protein)
chain: SSEEIEKKIEEAKEETDKLIDRYVEISTAAFLKYHEDPSSEELLKKVNELADALGKAAKAVNEMRENKDNEEKVEKYLEEYKKYSEEAEKLLEEIEKLIK
B22: usp_38_diff_out_18_28_414 (protein)
chain: MLEENKKKIEEMKKEADELIDKANEVMTQGYLAYADDPSNEELLKAIRELGDAVGAAAAAVREARENIENPEKVEKEKKKFEEAKKAAEEKIEEVKKLIA
B23: usp_38_diff_out_18_28_407 (protein)
chain: MEEEIKEKIEEAKKRLDELIDRYVEIATKAFLKYHENPESKELLEKVRKLADELGKAAQAVNLMRENKDNEEKVEEELEKFEKHYEEAEKLLEEIEKLIK
B24: usp_38_diff_out_18_28_420 (protein)
chain: MKEERLKKLEELEKRADALIDEYNELATKGFLKYHDDPSATEVLEAVNKLSDAVGAAAAAVNAMKENIDNEEAFEAEYKKFEEEEAKAKEYAEELKKLIA
B25: usp_38_diff_out_18_28_410 (protein)
chain: KKEEIEKKIEEAEEELDKLIDEYVEVATEAFLKYHEDPSSEELLEKVRELADELGKAAKAVNEMRENKDNEEKVEEELEKFKKHKEEAEKLLKEVKELIK
B26: usp_38_diff_out_18_28_396 (protein)
chain: AEAERAALEKRLAELQKRLDALITEATAAATAALEAHPDDAAVWALVAQLFDALGAAAAALQRARELLRAGGPLEEVQAALDEAEAHLAQAEALLAELKA
B27: usp_38_diff_out_18_28_405 (protein)
chain: MQEEIEKKIEEAEKRTNELIDKYTEAATRAFEAYAEDPSKTELVKAINEASDALGKAAQAVNEMKRNKDDPEKVEKELKKFEEAYKKAEEAIAKIEELIA
B28: usp_38_diff_out_18_28_398 (protein)
chain: SAAERAELEAELAALQKELDALITEATAAATAALTAHPDSAEVWALVDALFDHLGAAAAALREARRLLREGGPLEEVRAALAAAQAHLAEARALLAELKA
B29: usp_38_diff_out_18_28_425 (protein)
chain: MREEVERRIAELEARADALIDRAEEVSTKAFLAYSEDPSSEELLKKNDELWDAVGAAAAAVREMRENRDDPEAVAREEERFREAAARAEALIKEIEKLIK
B30: usp_38_diff_out_18_28_402 (protein)
chain: MEEEIEKKIEEAEKRTDELIDEYVELGEKAFLKYHEDPSSEELLEKLDKLADELGKAAQAVNLMRENRDDPEKVEKEYAEFEKYYEKAKKLLEEIKKLLE
B31: usp_38_diff_out_18_28_419 (protein)
chain: MLEERQKKIEKLQKEADELIDKYTEAAEKGFLKYHEDPSAEEVLEAIKELSDHVGAAAAAVNEMKENIENEEKFEEELKKFKEHKKKALEALEKLKKLLA
B32: usp_38_diff_out_18_28_412 (protein)
chain: SAAAVQATIDQMKADLDALIDEANEVSEKAFLKYGEDPSSTELLAAVNELWDHLGAAAQAVNDARRNRDNEAAVAAKAAEFKKHADKAKEKIAEIKKLIA

Target: T1, USP38, Q8NB14
Experiment: median log2 fold change of GCK-ALFA target abundance (FLAG IP / Myc IP barcode read proportion) (log2 ratio); each designed protein is fused to an ALFA-tag nanobody in HEK293 cells to bring the named protein to FLAG-tagged glucokinase (GCK); Myc marks an untargeted standard; higher = target protein stabilised (more abundant)
Settings: target protein: 3xFLAG-MCP-GCK-ALFA reporter; HEK293 landing pad (RPLP)
Method in brief: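 HEK293 landing-pad cells received a recombined binder library fused to the ALFA nanobody and were induced with 2 μg mL^−1 doxycycline, then transfected with a plasmid encoding a FLAG-tagged target and a Myc-tagged standard. Lysates were collected after 48 h for anti-FLAG and anti-Myc immunoprecipitation, and the circular RNA barcodes were reverse transcribed, amplified and sequenced. Target abundance for each binder is the median log2 ratio of FLAG to Myc barcode read proportions. Barcodes had to reach a proportion of at least 10^−7 in both replicates, each binder needed at least 3 barcodes per replicate, a pseudocount of 10^−6 was applied, and the two replicates were pooled.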
For B1, the “median log2 fold change” value was 0.333. For B2, the “median log2 fold change” value was -0.0716. In the case of B3, the “median log2 fold change” value is reported as -0.178. For B4, the “median log2 fold change” value was -0.206. In the case of B5, the “median log2 fold change” value is reported as -0.434. In the case of B6, the “median log2 fold change” value is reported as -0.848. In the case of B7, the “median log2 fold change” value is reported as -0.0738. With B8 the “median log2 fold change” value was -0.818. B9 was tested, and the “median log2 fold change” value was 0.0788. B10 was tested, and the “median log2 fold change” value was -0.128. B11 was tested, and the “median log2 fold change” value was -1.05. B12 was tested, and the “median log2 fold change” value was -0.244. For B13, the “median log2 fold change” value was -0.194. In the case of B14, the “median log2 fold change” value is reported as -0.28. In the case of B15, the “median log2 fold change” value is reported as -0.307. With B16 the “median log2 fold change” value was -0.0578. With B17 the “median log2 fold change” value was -0.273. For B18, the “median log2 fold change” value was 0.0382. B19 was tested, and the “median log2 fold change” value was 0.0104. With B20 the “median log2 fold change” value was -0.117. B21 was tested, and the “median log2 fold change” value was 0.0217. For B22, the “median log2 fold change” value was 0.143. For B23, the “median log2 fold change” value was -0.152. With B24 the “median log2 fold change” value was 0.326. B25 was tested, and the “median log2 fold change” value was -0.357. For B26, the “median log2 fold change” value was -0.054. B27 was tested, and the “median log2 fold change” value was 0.0557. B28 was tested, and the “median log2 fold change” value was 0.000517. B29 was tested, and the “median log2 fold change” value was -0.0591. B30 was tested, and the “median log2 fold change” value was 0.282. In the case of B31, the “median log2 fold change” value is reported as 0.0382. With B32 the “median log2 fold change” value was -0.188.
